Experimental findings from PubChem BioAssay AID2701 (National Center for Advancing Translational Sciences (NCATS), 2010) are described below.

Molecules are shown by their SMILES. This is one part of the list. Records with an inconclusive call do not appear. Unmarked numbers belong to inactive results. Calls of active or inactive are those of the source. Calls follow the shape of the dose curve; as a rule, active = well fitted inhibition curve with a large enough effect; inconclusive = small, poorly fitted or top-dose-only effect, or another doubt; inactive = no such curve, though single readings can be large or run the other way.
Potency is read from the fitted curve at half-maximal effect.

In the experiment the target is 4'-phosphopantetheinyl transferase ffp (Bacillus subtilis) (UniProt Q9F4F7). Briefly: Confirmation qHTS Assay for Inhibitors of Bacillus subtilis Sfp phosphopantetheinyl transferase (PPTase). The conditions noted are these: Sfp PPTase enzymatic assay, qHTS titration; series mostly up to 114 µM; activity change, negative = inhibition: at the top concentration. The text has this: The covalent attachment of a phosphopantetheinyl (4'-PP) arm to a variety of synthases and other proteins is a key posttranslational protein modification. The 4'-PP is installed on the proteins post-translationally from coenzyme A (CoA) on a conserved serine residue by action of phosphopantetheinyl transferase (PPTase) enzymes. Phosphopantetheinylation is essential for synthase activity, and removal of the PPTase gene precludes natural product synthesis in microorganisms, or in the case of fatty acid biosynthesis, renders the organism unviable. PPTase enzymes belong to a distinct structural superfamily. Within bacteria, these enzymes are grouped into two classes based upon primary structure, the AcpS-Type and Sfp-Type PPTases.
4'-phosphopantetheinyl transferase ffp (Bacillus subtilis), sequence (Q9F4F7 whole entry, looked up): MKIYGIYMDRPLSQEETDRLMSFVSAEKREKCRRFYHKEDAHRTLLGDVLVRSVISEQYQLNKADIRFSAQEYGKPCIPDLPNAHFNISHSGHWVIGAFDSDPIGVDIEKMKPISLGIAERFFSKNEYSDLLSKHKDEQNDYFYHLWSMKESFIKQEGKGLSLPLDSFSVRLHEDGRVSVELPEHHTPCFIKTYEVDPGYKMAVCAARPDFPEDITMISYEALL
Sfp-type PPTases, corresponding to an activator of surfactin production in Bacillus subtilis, are responsible for modifying type I polyketide and nonribosomal peptide synthases of prokaryotes. Sfp-type PPTases are responsible for the activation of a variety of pathogen-associated virulence factors. Among these compounds are toxins such as mycolactone from Mycobacterium ulcerans, siderophores such as vibriobactin from Vibrio cholerae or mycobactin from Mycobacterium tuberculosis, as well as the mycolic acids which form the waxy cell wall of Mycobacteria. The biosyntheses of these natural products are considered attractive targets for drug design.
In search of small molecule Sfp-PPTase inhibitors, a fluorescence quenching assay was developed for detection of Bacillus subtilis Sfp-PPTase enzymatic activity in a miniaturized high-throughput format. The consensus ybbr acceptor peptide […] was N-terminally labeled with Black Hole Quencher-2 (BHQ-2) and used in combination with rhodamine-labeled coenzyme A as a co-substrate.
Inhibition of Sfp-PPTase was detected by recording the fluorescence intensity change over a 30-minute reaction period at a 525 nm excitation and 598 nm emission. Reagents were supplied by Michael Burkart and Timothy Foley, University of California at San Diego.
Assay Submitter: Michael Burkart, University of California, San Diego
Screening Center PI: Austin, C.P.
Screening Center: NIH Chemical Genomics Center [NCGC]
Assay Buffer: 50 mM Hepes-Na pH 7.6, 10 mM MgCl2, 0.01% Nonidet P-40, and 0.01% BSA.
3 uL of Sfp-PPTase enzyme (final concentration 15 nM) and 1 uL of substrate mixture (final concentration for rhodamine-CoA and BHQ-2-YbbR 5 uM and 12.5 uM, respectively) dispensed in columns 1, 2, 5 - 48. Columns 1 and 2 used to generate neutral control (uninhibited reaction)
Three uL of reagents, consisting of buffer (in columns 3 and 4 as negative control) and Sfp-PPTase (in columns 1, 2, 5 - 48) were dispensed into 1,536-well Greiner black solid bottom plate. Compounds (23 nL) were transferred via Kalypsys pintool equipped with 1,536-pin array. The plate was incubated for 15 min at room temperature, followed by the addition of 1 uL substrate to start the reaction. The plate was then centrifuged at 1000 rpm for 15 seconds, and the fluorescence intensity recorded on a ViewLux High-throughput CCD imager (Perkin-Elmer) using standard BODIPY optics (525 nm excitation and 598 nm emission). The plate was then incubated for 30 minutes, and a second read on the ViewLux was performed. The fluorescence intensity difference over the 30-minute period was used to calculate the respective reaction rate for each well.
Background: Quantitative high-throughput screening tests each substance at several concentrations.
As to `O=c1[nH]c2ccccc2n2c(-c3ccccc3)nnc12`, the Potency is 2.1 µM (active).
With `COc1ccc(OCc2nnc3n2N=C(c2ccccc2)C(CC(=O)O)S3)cc1` (configuration not stated), the Potency is 2.35 µM (active).
The same measure, in the same setting: with `NC(=O)c1c(NC(=O)CSc2nnc(-c3ccco3)n2N)sc2c1CCCC2` the figure was 14.8 µM (active); with `CC(C)(C)c1nnc(NC(=O)C2c3ccccc3Oc3ccccc32)s1`, 4.69 µM (active); with `Cc1ccc(NC(=O)c2c(NC(=O)CCC(=O)O)sc3c2CCCCC3)cc1`, 14.8 µM (active).
Still for that read-out and setting: next, `OCCN1CCN(C(=S)c2ccc(-c3ccccc3)cc2)CC1`: 14.8 µM (active); `Cc1ccc(/C=C(\C#N)C(=O)Nc2cccc3ncccc23)o1`: 26.4 µM (active); `CCCOC(=O)Nc1sc2c(c1C(=O)OCC)CCC2`: 29.6 µM (active).
Consider `Cc1nn2c(c1-c1ccccc1)N=C(c1ccco1)CC2c1ccccc1` (configuration not stated), for which the Potency is 37.3 µM (active).
`c1ccc(-c2nc(NCc3ccco3)c3ccccc3n2)cc1`: the “activity change, negative = inhibition” value was -5.44%.
Take `CCC(c1nnnn1Cc1ccco1)N(Cc1cc2cc(OC)ccc2[nH]c1=O)C1CCCCC1` (configuration not stated): the Potency was 9.37 µM (active).
The same measure, in the same setting: with `FC(F)(F)C1CCCN(c2nsc3ccccc23)C1` (configuration not stated) the figure was 2.1 µM (active).
